Results published in ChEMBL document CHEMBL3988442, “University of Dundee, Small-Polar-MMV Screening Library” (2021).

Tested on: Trypanosoma cruzi
Assay: Trypanosoma cruzi phosphomannomutase and mannose-1-phosphate guanylyltransferase assay
Type: functional
Parameters: scale not given: direction of the effect not stated beside the values
Conditions: 10 µM

SMILES | Percent Effect [%]
CC1CN(C(=O)NCCCn2cncn2)CCO1 (centres undefined) | -2.82
CCCc1nc(CN2CCOC(CNc3cccnn3)C2)cs1 (centres undefined) | -0.849
Cc1ccc(NC2CCN(C(=O)c3cccn3C)CC2)nn1 | 11.2
Cc1ccc(CNC(=O)Cn2ncc3c2c(C)nn3C)cc1 | -6.68
O=C(N[C@@H]1CN(Cc2ccccc2)C[C@@H]2CCCO[C@@H]21)C1CC1 | -2.32
Fc1ccc(OCCCN2CCOC(Cn3cncn3)C2)cc1 (centres undefined) | 3.79
Cc1cc(C)c(CNC(=O)NCC(O)c2cccc(F)c2)c(=O)[nH]1 (centres undefined) | -0.0934
O=C(CCn1ccc2cc(Br)ccc21)NCc1ccc(C(=O)O)cc1 | -3.02
O=C(NCc1ccc(OCC2CC2)nc1)c1c(F)cccc1F | -5.16
CSc1nccn1-c1cccc(C(=O)NCCCN2CCOCC2)c1 | 1.21
CC(C)c1nn(C)c(N(C)C)c1CNCc1ccc2c(c1)OCO2 | -7
CC(Oc1ccccc1C(F)(F)F)C(=O)NCC(N)=O (centres undefined) | 4.3
O=c1n(CCSCc2ccccc2F)nc2ccccn12 | 7.15
Cc1noc(C)c1C1CCCN1C(=O)CN1CC2(CCNCC2)OC1=O (centres undefined) | -1.35
CN(CC1CCCO1)C1CCN(CCc2ccccn2)CC1 (centres undefined) | -1.95
N#Cc1cccc(S(=O)(=O)NC(=O)COC2CCCC2)c1 | 1.31
COc1cccc(OCC(=O)NS(=O)(=O)c2ccc(C)s2)c1 | 5.19
Cn1ccnc1-c1ccccc1C(=O)N1CCc2c(nc(N)[nH]c2=O)C1 | -2.06
CN(C)C(=O)CN1C[C@@H]2CC[C@H](C1)N(C(=O)CCn1cncn1)C2 | -1.16
